# Measurements: PubChem BioAssay (Tox21)
# Several values for one entry are separate records, joined by “and”; a condition that tells them apart may be missing. Equal values may be shown once. Records with an inconclusive call do not appear. Activity calls are given as the source filed them. The call rests on the fitted dose curve; in most records, active means well fitted cell-killing curve with a large enough effect in the repeat runs; inconclusive means weak or mixed curves, or effect the other way; inactive means flat fitted curve, though single readings scatter.
# Test: cAMP Responsive Elements (CRE) small molecule agonists, cell-based qHTS assay: qHTS cell viability counter screen (AID 2060914); further: nearly all actives have a fitted effect of over 50% in size
# Conditions: CRE-bla HEK293T viability, CellTiter-Glo luminescence, 5 h; series mostly up to 92.4 µM; activity change, negative = cytotoxicity: at the top concentration
# Outline: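 HEK 293T CRE-bla; DMEM + 10% dialyzed FBS, 25 mM HEPES; 18 h pre-incubation; compound 3 h, 37 °C/5% CO2; CellTiter-Glo added after reporter read; luminescence after 30 min RT.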
# On the % scale 0 is the no-effect control and ±100 the full control effect; potency means the concentration at half of the fitted maximal effect.
Compound,"activity change, negative = cytotoxicity",Potency
O=C(O)CCSSCCC(=O)O,13.5% (inactive),–
Cc1c(N)cccc1[N+](=O)[O-],-11.4% (inactive),–
CCC(C)(C)C1CCC(=O)CC1,-0.0965% (inactive),–
O=C(Cl)c1ccc(F)c(Cl)c1,-0.536% (inactive),–
c1cc(CN2CCCCC2)cc(OCCCNc2nc3ccccc3s2)c1,-0.961% [at 42.5 µM] (inactive),–
C=COCCCCO,0.111% (inactive),–
O=S(O)(O)=S,9.38% [at 8.39 µM] (inactive),–
O=C(O)Cc1ccc(CCNS(=O)(=O)c2ccc(Cl)cc2)cc1,-28.7% [at 42.5 µM] (inactive),–
C[C@]12CC[C@@H]3c4ccc(O)cc4CC[C@H]3[C@@H]1CCC2=O,–,inactive
CCCCCCCCCCCCCCCCCC#N,-23.8% (inactive),–
O=S(=O)(O)c1ccc2nc(-c3ccccc3)[nH]c2c1,–,29.1 µM (active) and 21.1 µM (active)
OCc1cccnc1,–,inactive
CC(C)C[C@H]1C(=O)N2CCC[C@H]2[C@]2(O)O[C@](NC(=O)[C@@H]3C=C4c5cccc6[nH]c(Br)c(c56)C[C@H]4N(C)C3)(C(C)C)C(=O)N12,9.69% [at 42.5 µM] (inactive),–
Nc1ncn([C@@H]2O[C@H](CO)[C@@H](O)[C@H]2O)c(=O)n1,13.3% [at 42.5 µM] (inactive),–
CCCCNC(=O)NS(=O)(=O)c1ccc(N)cc1,–,inactive
COc1cc2nc(Cl)nc(N)c2cc1OC,11.6% [at 42.5 µM] (inactive),–
CCc1ccc2c(c1)C(=O)c1ccccc1C2=O,-26% (inactive),–
CS(=O)(=O)OCCCCOS(C)(=O)=O,–,inactive
C=CCOc1c(Br)cc(Br)cc1Br,0.13% (inactive),–
Cc1cc(O)c2c(c1)C(=O)c1cc(O)cc(O)c1C2=O,-16.5% (inactive),–

Compound,"activity change, negative = cytotoxicity",Potency
CC(C)(CCC(=O)O)C(=O)O,1.3% (inactive),–
CCOC(=O)c1ccccc1C,-7.13% (inactive),–
Cc1nccn1-c1ccc(Sc2cccc(C3(C(N)=O)CCOCC3)c2)cc1,0.411% (inactive),–
Cc1ccc(N=Nc2c(O)ccc3ccccc23)c(C)c1,0.205% [at 42.5 µM] (inactive),–
CCc1nccnc1CC,11.2% [at 18.9 µM] (inactive),–
CC(C)(C)CC(C)(C)c1ccc(O)c(Cc2ccc(Cl)cc2Cl)c1,–,13.3 µM (active)
CN(C)c1ccc(Cc2ccc(N(C)C)cc2)cc1,–,inactive
O=C(O)/C=C\C(=O)O,–,inactive
O=C1OC(=O)c2cccc3cccc1c23,-6.95% (inactive),–
CC(C)CCCCCOC(=O)CS,-3.24% (inactive),–
CC(=O)c1ccc(Cl)c(Cl)c1Cl,-4.46% (inactive),–
O=c1ccc2ccccc2o1,–,inactive
CC1(C)CCC[C@]2(C)[C@H]3CC(=O)O[C@]3(C)CC[C@@H]12,-19.7% (inactive),–
NS(=O)(=O)c1ccc(Cl)c(S(N)(=O)=O)c1,2.07% [at 42.5 µM] (inactive),–
CCCCCC#CC(=O)OC,1.44% (inactive),–
COc1cc2nc(N(C)CCCNC(=O)C3CCCO3)nc(N)c2cc1OC (centres undefined),1.07% [at 42.5 µM] (inactive),–
CSc1ccc(Cl)cc1,–,inactive
CCCCOC(O)CC (centres undefined),1.15% (inactive),–
COC(/C=C(\C)CCC=C(C)C)OC,-0.937% (inactive),–
